A number with no mark means an inactive call.
Compound: C#CCNC(=O)CCSSCCC(=O)NCCc1ccc(C=O)c(C=O)c1
Test: lysine labeling ratio R10:1 (500 µM / 50 µM probe), SILAC-ABPP in living cells; higher = lower intrinsic lysine reactivity toward the probe, active = 2 or less
Settings: HeLa; probe concentrations 500 vs 50 µM
Outline: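 Forward and reverse SILAC label swaps were used with living light and heavy HeLa cells in PBS at room temperature, which were given an alkyne-tagged, disulfide-linked lysine probe at 50 µM or 500 µM. R is the per-lysine filtered median high-probe/low-probe MS1 peptide ratio, with the median then taken across both swap directions. Values are limited to 20.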

Chain of UniProt Q15149 (Q15149 whole entry): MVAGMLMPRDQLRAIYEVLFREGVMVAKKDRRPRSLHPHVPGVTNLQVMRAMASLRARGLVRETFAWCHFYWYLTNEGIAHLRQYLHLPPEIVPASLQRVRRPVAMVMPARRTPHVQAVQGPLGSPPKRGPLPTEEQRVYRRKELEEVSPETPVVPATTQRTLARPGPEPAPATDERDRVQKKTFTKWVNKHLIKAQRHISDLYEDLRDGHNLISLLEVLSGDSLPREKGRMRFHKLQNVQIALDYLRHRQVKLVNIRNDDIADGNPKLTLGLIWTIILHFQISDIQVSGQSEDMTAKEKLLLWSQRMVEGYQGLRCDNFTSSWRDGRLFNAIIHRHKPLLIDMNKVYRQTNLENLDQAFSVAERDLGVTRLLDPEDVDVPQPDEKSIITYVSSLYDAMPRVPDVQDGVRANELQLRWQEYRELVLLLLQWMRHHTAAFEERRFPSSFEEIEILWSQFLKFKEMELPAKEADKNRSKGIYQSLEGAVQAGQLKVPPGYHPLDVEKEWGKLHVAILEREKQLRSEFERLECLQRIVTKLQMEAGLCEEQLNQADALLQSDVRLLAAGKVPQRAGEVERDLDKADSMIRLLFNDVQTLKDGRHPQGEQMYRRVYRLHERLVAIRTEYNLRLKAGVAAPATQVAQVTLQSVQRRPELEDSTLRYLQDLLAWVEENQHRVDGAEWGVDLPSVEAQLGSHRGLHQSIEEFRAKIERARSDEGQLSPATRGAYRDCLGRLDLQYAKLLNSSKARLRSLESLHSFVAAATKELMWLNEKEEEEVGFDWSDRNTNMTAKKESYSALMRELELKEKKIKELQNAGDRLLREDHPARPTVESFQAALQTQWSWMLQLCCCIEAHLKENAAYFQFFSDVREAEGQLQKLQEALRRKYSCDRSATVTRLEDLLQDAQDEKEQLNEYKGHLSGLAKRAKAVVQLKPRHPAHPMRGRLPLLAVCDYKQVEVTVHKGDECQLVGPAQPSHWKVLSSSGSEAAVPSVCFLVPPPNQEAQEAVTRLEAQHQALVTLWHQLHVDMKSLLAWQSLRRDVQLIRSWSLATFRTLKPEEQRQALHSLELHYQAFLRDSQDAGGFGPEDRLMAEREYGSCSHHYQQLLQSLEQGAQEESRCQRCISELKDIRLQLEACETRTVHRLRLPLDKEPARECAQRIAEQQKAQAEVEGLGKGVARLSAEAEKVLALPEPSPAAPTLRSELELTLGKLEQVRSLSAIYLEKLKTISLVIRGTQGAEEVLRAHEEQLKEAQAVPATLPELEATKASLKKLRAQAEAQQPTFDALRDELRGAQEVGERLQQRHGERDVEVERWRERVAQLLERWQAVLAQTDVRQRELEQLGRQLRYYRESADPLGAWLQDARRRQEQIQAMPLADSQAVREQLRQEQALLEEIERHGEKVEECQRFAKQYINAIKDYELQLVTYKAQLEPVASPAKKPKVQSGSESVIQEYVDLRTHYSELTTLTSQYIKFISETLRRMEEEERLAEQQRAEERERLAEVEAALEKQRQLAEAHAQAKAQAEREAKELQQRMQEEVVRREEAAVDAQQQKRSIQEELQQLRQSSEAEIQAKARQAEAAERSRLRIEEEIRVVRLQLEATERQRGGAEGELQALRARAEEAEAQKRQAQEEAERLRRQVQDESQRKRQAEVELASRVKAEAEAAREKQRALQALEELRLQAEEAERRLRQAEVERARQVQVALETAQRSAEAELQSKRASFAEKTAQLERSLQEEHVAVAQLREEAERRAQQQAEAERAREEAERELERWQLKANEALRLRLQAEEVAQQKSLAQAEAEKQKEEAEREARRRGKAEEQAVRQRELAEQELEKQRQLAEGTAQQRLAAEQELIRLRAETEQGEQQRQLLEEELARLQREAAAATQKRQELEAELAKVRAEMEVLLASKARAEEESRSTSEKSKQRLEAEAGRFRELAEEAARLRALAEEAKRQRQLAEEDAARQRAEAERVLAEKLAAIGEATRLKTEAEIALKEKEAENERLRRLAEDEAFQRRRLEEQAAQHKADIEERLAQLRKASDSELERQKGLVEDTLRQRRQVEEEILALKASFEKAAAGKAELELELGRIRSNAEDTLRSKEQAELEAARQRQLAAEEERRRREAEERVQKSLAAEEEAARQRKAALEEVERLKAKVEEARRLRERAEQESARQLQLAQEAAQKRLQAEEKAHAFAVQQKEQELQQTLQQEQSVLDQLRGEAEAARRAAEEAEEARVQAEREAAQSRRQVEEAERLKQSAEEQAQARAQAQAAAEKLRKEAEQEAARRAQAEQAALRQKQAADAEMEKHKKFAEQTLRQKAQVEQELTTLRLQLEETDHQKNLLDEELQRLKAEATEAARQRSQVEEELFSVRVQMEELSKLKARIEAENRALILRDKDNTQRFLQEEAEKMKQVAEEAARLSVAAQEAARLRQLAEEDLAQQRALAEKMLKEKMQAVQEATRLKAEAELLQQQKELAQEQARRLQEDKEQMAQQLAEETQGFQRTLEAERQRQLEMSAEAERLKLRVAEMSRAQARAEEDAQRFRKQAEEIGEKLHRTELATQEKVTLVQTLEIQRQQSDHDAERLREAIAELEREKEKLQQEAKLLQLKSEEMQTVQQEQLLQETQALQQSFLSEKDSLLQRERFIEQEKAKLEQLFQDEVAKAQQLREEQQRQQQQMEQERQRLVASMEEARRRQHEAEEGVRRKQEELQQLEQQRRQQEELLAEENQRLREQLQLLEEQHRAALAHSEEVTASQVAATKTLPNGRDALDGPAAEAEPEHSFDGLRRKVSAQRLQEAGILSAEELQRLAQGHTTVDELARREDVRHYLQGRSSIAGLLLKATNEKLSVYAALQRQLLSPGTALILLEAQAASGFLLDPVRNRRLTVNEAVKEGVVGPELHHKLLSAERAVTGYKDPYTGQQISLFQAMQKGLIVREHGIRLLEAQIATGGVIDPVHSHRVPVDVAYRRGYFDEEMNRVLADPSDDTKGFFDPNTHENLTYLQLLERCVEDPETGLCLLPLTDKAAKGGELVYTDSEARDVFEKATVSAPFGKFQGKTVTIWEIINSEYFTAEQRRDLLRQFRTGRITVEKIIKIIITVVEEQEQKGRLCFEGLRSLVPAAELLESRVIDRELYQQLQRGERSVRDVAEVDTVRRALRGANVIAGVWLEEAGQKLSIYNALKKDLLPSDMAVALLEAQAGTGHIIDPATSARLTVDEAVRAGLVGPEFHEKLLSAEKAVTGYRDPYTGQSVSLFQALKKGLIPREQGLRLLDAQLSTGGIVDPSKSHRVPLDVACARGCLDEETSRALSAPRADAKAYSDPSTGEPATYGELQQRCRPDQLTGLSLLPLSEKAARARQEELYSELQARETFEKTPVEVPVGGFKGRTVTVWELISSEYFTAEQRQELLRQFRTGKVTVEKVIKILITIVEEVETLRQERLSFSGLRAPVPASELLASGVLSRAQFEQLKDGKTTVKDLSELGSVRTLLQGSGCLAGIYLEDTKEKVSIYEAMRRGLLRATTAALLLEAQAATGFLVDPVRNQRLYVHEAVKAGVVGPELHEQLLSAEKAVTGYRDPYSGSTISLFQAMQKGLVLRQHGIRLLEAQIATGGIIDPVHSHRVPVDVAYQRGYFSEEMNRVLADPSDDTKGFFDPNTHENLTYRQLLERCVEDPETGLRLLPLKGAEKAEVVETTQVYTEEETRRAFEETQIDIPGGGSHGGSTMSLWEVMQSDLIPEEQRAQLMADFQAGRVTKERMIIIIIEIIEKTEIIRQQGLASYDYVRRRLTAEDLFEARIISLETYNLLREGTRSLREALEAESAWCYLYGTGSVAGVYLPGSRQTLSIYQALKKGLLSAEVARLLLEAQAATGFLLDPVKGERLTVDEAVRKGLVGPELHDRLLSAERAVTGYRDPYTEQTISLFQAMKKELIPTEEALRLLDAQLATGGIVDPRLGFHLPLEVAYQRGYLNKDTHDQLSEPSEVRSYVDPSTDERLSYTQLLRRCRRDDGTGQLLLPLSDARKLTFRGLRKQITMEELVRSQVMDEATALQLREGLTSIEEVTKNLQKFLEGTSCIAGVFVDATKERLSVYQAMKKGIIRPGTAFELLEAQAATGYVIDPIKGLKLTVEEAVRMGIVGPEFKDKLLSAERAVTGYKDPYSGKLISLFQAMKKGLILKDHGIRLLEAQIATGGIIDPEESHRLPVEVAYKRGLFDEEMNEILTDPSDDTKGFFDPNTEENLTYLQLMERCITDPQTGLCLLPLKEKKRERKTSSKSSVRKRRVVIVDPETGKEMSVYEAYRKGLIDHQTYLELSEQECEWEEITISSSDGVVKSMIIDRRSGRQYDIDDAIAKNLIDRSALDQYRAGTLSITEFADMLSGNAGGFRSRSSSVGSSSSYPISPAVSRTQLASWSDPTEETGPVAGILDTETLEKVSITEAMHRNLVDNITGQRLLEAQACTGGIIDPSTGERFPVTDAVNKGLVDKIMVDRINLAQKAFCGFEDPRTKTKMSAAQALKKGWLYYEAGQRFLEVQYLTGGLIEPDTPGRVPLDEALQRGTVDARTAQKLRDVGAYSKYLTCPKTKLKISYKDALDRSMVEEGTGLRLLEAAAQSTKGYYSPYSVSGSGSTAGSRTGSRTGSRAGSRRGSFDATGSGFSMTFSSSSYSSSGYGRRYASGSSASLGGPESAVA
Chain of UniProt O43854 (O43854 whole entry): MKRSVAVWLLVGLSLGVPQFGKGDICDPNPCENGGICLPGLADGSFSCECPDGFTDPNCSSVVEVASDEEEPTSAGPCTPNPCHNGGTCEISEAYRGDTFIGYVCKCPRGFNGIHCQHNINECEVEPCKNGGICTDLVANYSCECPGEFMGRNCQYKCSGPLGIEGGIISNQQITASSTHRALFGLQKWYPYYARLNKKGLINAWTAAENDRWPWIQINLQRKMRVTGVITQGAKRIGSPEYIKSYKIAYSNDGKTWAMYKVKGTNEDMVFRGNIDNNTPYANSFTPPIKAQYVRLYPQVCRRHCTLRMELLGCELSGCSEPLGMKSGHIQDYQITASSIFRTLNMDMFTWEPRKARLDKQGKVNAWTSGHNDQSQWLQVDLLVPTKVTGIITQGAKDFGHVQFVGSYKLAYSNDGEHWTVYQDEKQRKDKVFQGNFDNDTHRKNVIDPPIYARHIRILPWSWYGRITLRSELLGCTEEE

Target | lysine labeling ratio R10:1
HSPD1 (lysine site: K301) (UniProt P10809) | 2.58
SPTAN1 (lysine site: K1274) (UniProt Q13813) | 3.51
SURF4 (lysine site: K154) (UniProt O15260) | 4.16
UniProt Q15149 (lysine site: K2553) | 3.44
ITGA3 (lysine site: K895) (UniProt P26006) | 2.18
EDIL3 (lysine site: K157) (UniProt O43854) | 3.03
UniProt Q15149 (lysine site: K1659) | 6.06
PDCD6IP (lysine site: K374) (UniProt Q8WUM4) | 5.72
DDR1 (lysine site: K112) (UniProt Q08345) | 2.03
DDX3X (lysine site: K118) (UniProt O00571) | 4.1
HSP90B1 (lysine site: K733) (UniProt P14625) | 3.26
ACSL3 (lysine site: K222) (UniProt O95573) | 2.52
UniProt P61978 (lysine site: K422) | 4.02
C3 (lysine site: K1051) (UniProt P01024) | 6.25
CDH2 (lysine site: K189) (UniProt P19022) | 4.45
SEMA3C (lysine site: K247) (UniProt Q99985) | 4.79
UniProt Q15149 (lysine site: K1923) | 1.36 (active)
EEF1G (lysine site: K401) (UniProt P26641) | 2.74
FOLR1 (lysine site: K41) (UniProt P15328) | 1.41 (active)
FLNA (lysine site: K1801) (UniProt P21333) | 3.7

Target | lysine labeling ratio R10:1
HSPA9 (lysine site: K106) (UniProt P38646) | 6.72
WDR1 (lysine site: K569) (UniProt O75083) | 5.89
ITGB1 (lysine site: K93) (UniProt P05556) | 2.06
EDIL3 (lysine site: K235) (UniProt O43854) | 7.28
UniProt P08727 (lysine site: K140) | 2.21
UniProt P05787 (lysine site: K352) | 9.16
GALNT2 (lysine site: K111) (UniProt Q10471) | 3.04
HNRNPL (lysine site: K269) (UniProt P14866) | 2.23
NCL (lysine site: K545) (UniProt P19338) | 3.2
HNRNPM (lysine site: K48) (UniProt P52272) | 4.62
UniProt Q9UKX5 (lysine site: K256) | 5.46
DSG2 (lysine site: K72) (UniProt Q14126) | 2.67
LAMA5 (lysine site: K1940) (UniProt O15230) | 1.65 (active)
UniProt P02533 (lysine site: K293) | 2.74
CLU (lysine site: K222) (UniProt P10909) | 0.58 (active)
UniProt Q9UHI8 (lysine site: K655) | 2.17
EHD2 (lysine site: K220) (UniProt Q9NZN4) | 2.14
AHNAK (lysine site: K130) (UniProt Q09666) | 1.37 (active)
L1CAM (lysine site: K144) (UniProt P32004) | 1.09 (active)
ITGB5 (lysine site: K163) (UniProt P18084) | 2.53
